Assay outcomes from PubChem.
These entries were drawn from the full list.
aSyn 5UTR act = Activators working through SNCA 5'UTR binding (MLPCN). alpha-synuclein 5'UTR reporter, activators screen. activity score, % (tested at 7.5 µM), hits read low. 7.1% of 300,000 active. AID 1814; in the data active means activity score below about -60%
* marks the source's active call; other numbers are inactive results.

SMILES	aSyn 5UTR act
O=C(Nc1ccccc1)c1ccc(NCC2CCCO2)c([N+](=O)[O-])c1 (configuration not stated)	-125*
Clc1ccc(-c2csc(N/N=C/c3ccco3)n2)cc1	-156*
Cc1cc(-n2c(C)cc(C(=O)COc3ccccc3[N+](=O)[O-])c2C)no1	-68*
NC(=O)c1c(NC(=O)c2ccc(F)cc2Cl)sc2c1CCC2	-96*
CCN(CC)CC#CC(OC)(c1ccccc1)c1ccccc1	-81*
COc1ccc2[nH]c(=O)c(CNc3ccccc3C)cc2c1	-94*
CC(=O)Nc1ccccc1C(=O)C(=O)Nc1ccc(C)c(C)c1	-182*
Cc1ccc(C(=O)N/C(=C\c2ccc(-c3ccc(Br)cc3)o2)C(=O)NCCCN(C)C)cc1	100
CC(=O)c1c(C)[nH]c(C(=O)NCCc2c[nH]c3ccccc23)c1C	-89*
COc1cc(/C=N/Nc2nc(-c3ccc(S(=O)(=O)N(C)C)cc3)cs2)ccc1O	-78*
O=C(CSCc1ccccn1)Nc1ccccc1	-70*
Cc1ccsc1/C=N/NC(=O)c1cccs1	-109*
C#CCNC(=O)/C=C/c1ccc(OC)cc1	-75*
Cc1cc2[nH]c3c(c[n+](C)c4ccccc34)c2cc1C	101
Cc1ccccc1OCc1nc2ccccc2n1C	-170*
C=CCc1c(C)nc(SC)nc1Nc1ccc(C(C)=O)cc1	-76*
O=C(/C=C/c1cccs1)c1ccc(Br)cc1	-96*
O=C(N/N=C/c1ccc(OCc2ccccc2)cc1)c1cc[n+](Cc2ccccc2)cc1	-77*
COC(=O)c1ccc2nc(NC(=O)C3CC3)sc2c1	-146*
O=C(Nc1cccc(F)c1)Nc1ccc(Cl)cn1	-135*
COc1ccc(N=Nc2nc3ccc(Br)cc3n2C)cc1	-113*
O=C(Nc1cccc(O)c1)c1cnn2cccnc12	-110*
O=C(CNS(=O)(=O)c1ccc2ccccc2c1)OCc1csc(-c2ccccc2)n1	-62*
COC(=O)C(Cc1ccc(OC(=O)c2ccc(Cl)cc2)cc1)N1Cc2ccccc2C1=O (configuration not stated)	-124*
CCCn1cc(NC(=O)c2cc(-c3ccccc3)on2)cn1	-134*
SMILES	aSyn 5UTR act
CCCNC(=O)c1cc(-c2ccc3c(c2)OCO3)on1	-105*
CC(C)c1ccc(NC(=S)NC2CCCCCC2)cc1	-185*
COc1ccc(-c2cc3ccccc3oc2=O)cc1NC(=O)c1ccc(Br)o1	-94*
CC(=O)OCCCN1c2ccccc2Nc2nnc(-c3ccccc3)cc21	-155*
O=C(Nc1cccc(NC(=O)c2cccs2)c1)c1ccc([N+](=O)[O-])o1	-69*
CC(C)COc1ccc(C(=O)Nc2sc3c(c2C(=O)O)CC(C)(C)OC3)cc1	63
COc1ccc(/C=N/N2CCN(c3ccccc3OC)CC2)cc1Br	-101*
COc1cc(NC(=O)c2cc3sccc3n2C)cc(OC)c1	-232*
CN(C)C(=S)Nc1ccc(N2CCOCC2)cc1	-68*
COc1ccc(NC(=O)c2ccc3c(c2)OCO3)cc1[N+](=O)[O-]	-192*
COC(=O)c1cccc(NC(=O)NC(=O)c2ccccc2Cl)c1	95
Cn1cccc1/C=N/NC(=O)c1cc2ccccc2cc1O	-82*
COc1cccc(CNC(=O)Cc2ccc(NC(=O)C3=C(C)OCCS3)cc2)c1	-80*
Cc1ccc(OC(=O)c2ccc(S(=O)(=O)N(C)C)cc2)c(-n2nc3ccccc3n2)c1	-195*
Cc1nn(-c2ccc(N3CCCCC3)nn2)c(C)c1CCC(=O)Nc1cc(F)ccc1F	-65*
O=C(NCCc1ccc(F)cc1)NC12CC3CC(CC(C3)C1)C2	-117*
Cc1cccc(NC(=O)c2sc3nc(-c4ccccc4)cn3c2C)n1	-124*
COc1ccc(OC)c(C=Nc2ccccc2-c2nc3ccccc3[nH]2)c1	-212*
CCOc1ccc(NC(=O)/C=C/c2ccccc2)c([N+](=O)[O-])c1	-147*
CCOC(=O)Nc1ccc2c(COC(=O)c3ccccc3O)cc(=O)oc2c1	-83*
CCN1C(=O)/C(=C\C=C2/C=CC=CN2CC)SC1=S	-125*
c1ccc(-c2cnc(CSc3nnc4ccccn34)o2)cc1	-94*
CN(C)c1ccc(NC(=O)CCn2c(=S)oc3ccccc32)cc1	-100*
CS(=O)(=O)N1CCN(c2nc3ccc(Cl)cc3s2)CC1	-99*
CCOC(=O)c1cc(C)n(CCc2ccccc2)c1C	-69*
SMILES	aSyn 5UTR act
COc1ccc(-c2coc3cc(OC4OC(CO)C(O)C(O)C4O)ccc3c2=O)cc1 (configuration not stated)	-124*
Nc1c(Cl)ncnc1N/N=C/c1ccnc2ccccc12	-68*
Cc1ccc(OCCSc2ncnc3nc[nH]c23)cc1	-67*
O=C(O)c1ccc2c3n(nc2c1)-c1ccc(Cl)cc1CO3	-161*
Cc1nn(-c2ccccc2)c(Cl)c1/C=N/NC(=O)c1ccnn1C	-108*
O=C(Nc1ccc(Cl)cn1)Nc1ccc(Cl)cn1	-77*
COc1ccccc1NC(=O)/C=C/c1ccc2c(c1)OCO2	-167*
Cc1ccc(/C=C/C(=O)N2CCc3ccccc32)o1	-204*
O=C(Nc1ccon1)c1cc2c(s1)CCCCCC2	-167*
CC(C)c1ccc(C(=O)Nc2ccc(CN3CCOCC3)cc2)cc1	-68*
CCCOC(=O)c1ccc(NC(=O)CC(C)(C)C)cc1	-109*
COc1ccc(-n2nc3ccccc3n2)cc1	-93*
CC1Cc2cc(/C=C3/SC(=S)N(C)C3=O)ccc2O1 (configuration not stated)	-86*
COc1cc(C)c(C(C)C)cc1S(=O)(=O)n1cnc(C)c1	64
O=C(Nc1nc2ccccc2s1)c1cc(-c2ccccc2)nn1-c1ccccc1	-137*
COC(=O)C1=C(CN2CCCc3ccccc32)NC(=O)NC1c1ccc(F)cc1 (configuration not stated)	79
CC(C)(C)CC(=O)Nc1nnc(CCc2ccccc2)s1	-113*
Cc1ccc(C(=O)Nc2cccc(-c3ccc(N4CCOCC4)nn3)c2)cc1C	-73*
Cc1ccc(-c2n[nH]c(Cc3ccccc3)n2)cc1	-126*
CCSc1nnc(NC(=O)c2cc(C)oc2C)s1	-161*
COc1ccc(CNc2nc(-c3ccccc3)nn2C(=O)c2ccc([N+](=O)[O-])cc2)cc1	-120*
COc1ccc2nc3sc(C(=O)NCCN4CCc5ccccc5C4)cc3cc2c1	-69*
Cc1ccc(N=Nc2c(O)[nH]c3ccc(F)cc23)cc1	-137*
CCCCNC(=O)C1CCN(Cc2ccc(OCc3ccccc3)cc2)CC1	-219*
CC(C)c1ccc2c(c1)C1Cc3ccccc3C1N2 (configuration not stated)	-196*
SMILES	aSyn 5UTR act
c1ccc(Nc2nc(-c3ccncc3)cs2)cc1	-151*
Cc1c(O)ccc(/C(Cc2ccc3ccccc3n2)=N\N)c1O	-64*
Cc1ccc2[nH]c(=O)c(C3C(C#N)=C(N)Oc4c3ccc3cccnc43)cc2c1 (configuration not stated)	75
Cc1cc(OCc2cc(C(=O)N(C)C(C)c3ccccn3)no2)cc(C)c1Cl (configuration not stated)	-93*
Cc1nnc(N/N=C/c2cccc(OCc3ccc(Cl)c(Cl)c3)c2)n1N	-83*
COC(=O)c1cn(CCOc2ccccc2)c2ccccc12	-153*
CCN(CC)S(=O)(=O)c1ccc2c(c1)C(=NO)c1cc(S(=O)(=O)N(CC)CC)ccc1-2	115
CC12CCC(C(=O)Nc3nc4ccc(Br)cc4s3)(OC1=O)C2(C)C (configuration not stated)	-92*
CCn1c(C)nc2cc(C(=O)N/N=C/c3ccccc3)ccc21	-83*
NS(=O)(=O)c1ccc(N/N=C/c2cn(-c3ccccc3)nc2-c2cccs2)cc1	-92*
Cc1ccc(C(=O)NCCc2nnc(SCC(=O)Nc3nc(-c4ccccc4)cs3)n2C)cc1	-65*
C/C(=N/NC(=O)OC(C)(C)C)c1ccco1	-86*
COc1ccc([N+](=O)[O-])cc1N/C(=N/S(=O)(=O)c1ccccc1)c1ccccc1	-70*
Cc1ccc(N(C(=O)Nc2ccccc2)C2=NCC(C)S2)cc1 (configuration not stated)	-62*
Cc1occc1C(=O)NCCCc1ccccc1	-71*
Cc1cccnc1Nc1nc(-c2ccccc2)cs1	-128*
Cn1c(NNC(=O)c2ccccc2F)cc(=O)n(C)c1=O	46
O=C(Nc1cnc2ccccc2c1)c1ccco1	-95*
Cc1cccc(-c2nc(C#N)c(N3CCCCC3)o2)c1	-187*
Cc1cccc(NC(=O)CSc2nnc(-c3ccccc3C)o2)c1	-94*
